According to paper PMC7862700, “An all-to-all approach to the identification of sequence-specific readers for epigenetic DNA modifications on cytosine”:

Assays:
Experiment in all cases: DAPPL (digital affinity profiling via proximity ligation, sequencing); 10 mM Tris-HCl pH 7.5, 50 mM NaCl, 1 mM DTT, 4% glycerol, room temperature, 30 min; GST-TFs on glutathione beads, 16-mer random dsDNA library, 0.1% formaldehyde crosslink after washing; high values mean tight binding
Conditions in all cases: protein: recombinant; tags: N-terminal GST; dsDNA, one strand shown
[1] = biological target: T1, FLI1 (Homo sapiens, UniProt Q01543 1-452)
T1 sequence: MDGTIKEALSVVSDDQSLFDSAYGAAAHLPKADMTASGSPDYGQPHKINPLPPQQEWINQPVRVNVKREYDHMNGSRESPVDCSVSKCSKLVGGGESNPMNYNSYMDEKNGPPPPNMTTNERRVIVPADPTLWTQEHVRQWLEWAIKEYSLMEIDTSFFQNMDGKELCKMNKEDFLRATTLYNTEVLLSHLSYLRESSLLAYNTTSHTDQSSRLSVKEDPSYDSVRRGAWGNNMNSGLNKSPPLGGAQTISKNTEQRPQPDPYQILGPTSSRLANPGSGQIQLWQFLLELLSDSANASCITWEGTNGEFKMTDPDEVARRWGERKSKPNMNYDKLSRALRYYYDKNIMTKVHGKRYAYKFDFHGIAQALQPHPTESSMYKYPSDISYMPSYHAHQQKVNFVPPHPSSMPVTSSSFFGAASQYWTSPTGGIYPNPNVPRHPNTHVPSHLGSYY
Outline: (§1)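 Sequencing on an Illumina NextSeq500 followed washing, crosslinking with 0.1% formaldehyde, proximity ligation (BsaI/T4 ligase, 1 h, 37 °C) and PCR amplification of pools that had been incubated for 30 min at room temperature with 200 nmole of a random double-stranded 16-mer DNA library in Tris/NaCl/DTT/glycerol buffer. Each pool held DNA-barcoded human transcription factors, expressed in yeast as GST fusions and captured on glutathione beads, plus a tag-only sample. Binding signal is a hexamer's read frequency for a factor divided by its frequency in the tag-only sample.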

[2] = biological target: T2, ELK1 (Homo sapiens, UniProt P19419 1-428)
T2 sequence: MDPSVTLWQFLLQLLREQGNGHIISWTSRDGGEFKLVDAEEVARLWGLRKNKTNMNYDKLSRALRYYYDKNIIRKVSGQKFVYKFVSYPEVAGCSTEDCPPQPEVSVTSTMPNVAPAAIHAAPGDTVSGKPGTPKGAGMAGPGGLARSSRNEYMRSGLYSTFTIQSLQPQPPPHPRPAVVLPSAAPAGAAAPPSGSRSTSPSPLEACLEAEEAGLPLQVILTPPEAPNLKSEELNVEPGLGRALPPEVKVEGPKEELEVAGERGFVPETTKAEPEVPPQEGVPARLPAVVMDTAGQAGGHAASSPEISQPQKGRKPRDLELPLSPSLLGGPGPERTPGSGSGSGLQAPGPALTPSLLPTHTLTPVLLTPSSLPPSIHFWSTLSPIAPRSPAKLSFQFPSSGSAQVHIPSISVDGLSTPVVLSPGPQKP
Outline: as §1

[3] = biological target: T3, GABPA (Homo sapiens, UniProt Q06546 1-454)
T3 sequence: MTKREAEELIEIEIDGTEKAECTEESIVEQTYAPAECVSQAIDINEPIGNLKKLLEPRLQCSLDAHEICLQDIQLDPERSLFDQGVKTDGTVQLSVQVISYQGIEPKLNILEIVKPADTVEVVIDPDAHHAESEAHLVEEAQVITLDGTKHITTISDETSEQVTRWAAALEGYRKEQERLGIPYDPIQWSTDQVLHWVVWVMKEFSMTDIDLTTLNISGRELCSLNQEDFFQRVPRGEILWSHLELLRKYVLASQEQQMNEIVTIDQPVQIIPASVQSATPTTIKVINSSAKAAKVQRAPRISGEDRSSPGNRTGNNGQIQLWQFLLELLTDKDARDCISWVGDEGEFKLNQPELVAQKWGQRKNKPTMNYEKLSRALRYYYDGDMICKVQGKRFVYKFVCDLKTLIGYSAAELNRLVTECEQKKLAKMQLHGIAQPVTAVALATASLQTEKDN
Outline: as §1

[4] = biological target: T4, ERG (Homo sapiens, UniProt P11308 1-479)
T4 sequence: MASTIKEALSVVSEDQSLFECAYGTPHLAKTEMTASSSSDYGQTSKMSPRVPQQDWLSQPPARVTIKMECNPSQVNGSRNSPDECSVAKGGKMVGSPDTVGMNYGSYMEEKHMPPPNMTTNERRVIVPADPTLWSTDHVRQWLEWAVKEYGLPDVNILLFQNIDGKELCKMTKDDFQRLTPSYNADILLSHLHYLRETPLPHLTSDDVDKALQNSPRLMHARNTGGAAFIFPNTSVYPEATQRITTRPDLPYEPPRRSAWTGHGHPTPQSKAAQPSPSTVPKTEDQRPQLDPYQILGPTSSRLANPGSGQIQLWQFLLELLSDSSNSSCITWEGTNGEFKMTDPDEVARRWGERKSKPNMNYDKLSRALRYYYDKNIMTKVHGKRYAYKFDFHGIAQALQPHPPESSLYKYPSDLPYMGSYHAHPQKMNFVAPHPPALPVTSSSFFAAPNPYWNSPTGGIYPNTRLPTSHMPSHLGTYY
Outline: as §1

[5] = biological target: ELF1 (Homo sapiens, UniProt P32519 1-619)
ELF1, sequence (P32519 whole entry): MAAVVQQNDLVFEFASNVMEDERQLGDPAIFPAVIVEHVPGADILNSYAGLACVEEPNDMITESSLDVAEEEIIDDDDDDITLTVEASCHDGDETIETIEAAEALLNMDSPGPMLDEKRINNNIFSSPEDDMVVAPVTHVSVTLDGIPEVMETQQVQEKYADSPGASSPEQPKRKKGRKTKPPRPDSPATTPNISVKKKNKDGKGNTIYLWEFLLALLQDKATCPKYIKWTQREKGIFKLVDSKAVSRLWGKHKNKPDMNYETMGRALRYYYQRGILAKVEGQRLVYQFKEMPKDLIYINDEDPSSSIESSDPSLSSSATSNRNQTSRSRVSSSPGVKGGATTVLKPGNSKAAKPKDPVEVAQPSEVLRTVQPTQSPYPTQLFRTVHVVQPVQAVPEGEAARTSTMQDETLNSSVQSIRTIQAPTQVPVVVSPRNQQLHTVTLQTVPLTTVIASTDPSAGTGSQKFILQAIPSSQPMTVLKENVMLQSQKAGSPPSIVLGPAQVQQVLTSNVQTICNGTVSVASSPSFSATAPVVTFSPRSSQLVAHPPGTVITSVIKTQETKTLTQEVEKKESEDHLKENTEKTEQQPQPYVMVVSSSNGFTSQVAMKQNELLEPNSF
Outline: as §1

[6] = biological target: T5, EHF (Homo sapiens, UniProt Q9NZC4 1-300)
T5 sequence: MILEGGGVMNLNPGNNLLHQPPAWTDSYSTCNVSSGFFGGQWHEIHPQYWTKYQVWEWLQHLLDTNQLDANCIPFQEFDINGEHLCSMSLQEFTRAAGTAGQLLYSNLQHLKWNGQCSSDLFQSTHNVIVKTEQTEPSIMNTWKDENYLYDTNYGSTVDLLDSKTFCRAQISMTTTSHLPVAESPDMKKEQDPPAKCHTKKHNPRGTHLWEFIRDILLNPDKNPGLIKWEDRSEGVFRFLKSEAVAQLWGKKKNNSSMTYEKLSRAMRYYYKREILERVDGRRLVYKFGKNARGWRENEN
Outline: as §1

[7] = biological target: SPI1 (Homo sapiens, UniProt P17947 1-270)
Outline: as §1

[8] = biological target: SPIB (Homo sapiens, UniProt Q01892 1-262)
SPIB, sequence (Q01892 whole entry): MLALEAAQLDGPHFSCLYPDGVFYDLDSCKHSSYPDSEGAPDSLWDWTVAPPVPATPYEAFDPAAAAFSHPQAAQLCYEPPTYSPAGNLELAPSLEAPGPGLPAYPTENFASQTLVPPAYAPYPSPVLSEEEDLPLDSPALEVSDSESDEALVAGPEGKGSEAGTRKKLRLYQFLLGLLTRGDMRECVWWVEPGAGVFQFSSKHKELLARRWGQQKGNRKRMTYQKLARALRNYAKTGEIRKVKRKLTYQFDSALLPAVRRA
Outline: as §1

[9] = biological target: T6, ELK3 (Homo sapiens, UniProt P41970 1-407)
T6 sequence: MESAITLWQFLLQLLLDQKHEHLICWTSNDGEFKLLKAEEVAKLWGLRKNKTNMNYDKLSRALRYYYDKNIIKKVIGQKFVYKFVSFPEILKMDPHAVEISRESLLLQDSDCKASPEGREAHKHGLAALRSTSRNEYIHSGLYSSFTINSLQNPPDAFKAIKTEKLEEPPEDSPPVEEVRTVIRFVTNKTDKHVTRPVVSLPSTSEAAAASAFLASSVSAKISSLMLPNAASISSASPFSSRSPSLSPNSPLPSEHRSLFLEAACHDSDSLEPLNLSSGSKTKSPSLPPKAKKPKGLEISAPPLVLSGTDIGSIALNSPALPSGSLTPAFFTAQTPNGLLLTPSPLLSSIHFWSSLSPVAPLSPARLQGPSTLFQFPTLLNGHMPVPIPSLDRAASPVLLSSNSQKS
Outline: as §1

[10] = biological target: T7, FEV (Homo sapiens, UniProt Q99581 1-238)
T7 sequence: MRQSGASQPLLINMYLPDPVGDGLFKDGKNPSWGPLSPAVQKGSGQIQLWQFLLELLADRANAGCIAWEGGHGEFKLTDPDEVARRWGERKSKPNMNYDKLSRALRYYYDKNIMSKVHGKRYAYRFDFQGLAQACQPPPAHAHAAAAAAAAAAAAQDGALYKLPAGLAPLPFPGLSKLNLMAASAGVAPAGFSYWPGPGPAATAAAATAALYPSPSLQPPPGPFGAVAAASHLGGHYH
Outline: as §1

[11] = biological target: ETV5 (Homo sapiens, UniProt P41161 1-510)
ETV5, sequence (P41161 whole entry): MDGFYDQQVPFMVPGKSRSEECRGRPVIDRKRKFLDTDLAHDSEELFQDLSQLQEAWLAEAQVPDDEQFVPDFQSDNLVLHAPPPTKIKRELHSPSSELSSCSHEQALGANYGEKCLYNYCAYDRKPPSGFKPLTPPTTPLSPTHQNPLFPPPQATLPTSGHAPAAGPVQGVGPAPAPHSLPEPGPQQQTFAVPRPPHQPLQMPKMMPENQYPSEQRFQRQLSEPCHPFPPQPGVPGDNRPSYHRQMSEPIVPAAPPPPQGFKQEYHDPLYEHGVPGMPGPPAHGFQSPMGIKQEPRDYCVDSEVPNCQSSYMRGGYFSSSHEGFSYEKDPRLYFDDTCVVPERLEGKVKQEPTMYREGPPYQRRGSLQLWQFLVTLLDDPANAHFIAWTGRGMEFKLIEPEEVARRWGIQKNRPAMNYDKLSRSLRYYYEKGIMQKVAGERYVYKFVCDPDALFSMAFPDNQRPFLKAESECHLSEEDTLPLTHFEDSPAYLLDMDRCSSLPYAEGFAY
Outline: as §1

[12] = biological target: ELF4 (Homo sapiens, UniProt Q99607 1-663)
ELF4, sequence (Q99607 whole entry): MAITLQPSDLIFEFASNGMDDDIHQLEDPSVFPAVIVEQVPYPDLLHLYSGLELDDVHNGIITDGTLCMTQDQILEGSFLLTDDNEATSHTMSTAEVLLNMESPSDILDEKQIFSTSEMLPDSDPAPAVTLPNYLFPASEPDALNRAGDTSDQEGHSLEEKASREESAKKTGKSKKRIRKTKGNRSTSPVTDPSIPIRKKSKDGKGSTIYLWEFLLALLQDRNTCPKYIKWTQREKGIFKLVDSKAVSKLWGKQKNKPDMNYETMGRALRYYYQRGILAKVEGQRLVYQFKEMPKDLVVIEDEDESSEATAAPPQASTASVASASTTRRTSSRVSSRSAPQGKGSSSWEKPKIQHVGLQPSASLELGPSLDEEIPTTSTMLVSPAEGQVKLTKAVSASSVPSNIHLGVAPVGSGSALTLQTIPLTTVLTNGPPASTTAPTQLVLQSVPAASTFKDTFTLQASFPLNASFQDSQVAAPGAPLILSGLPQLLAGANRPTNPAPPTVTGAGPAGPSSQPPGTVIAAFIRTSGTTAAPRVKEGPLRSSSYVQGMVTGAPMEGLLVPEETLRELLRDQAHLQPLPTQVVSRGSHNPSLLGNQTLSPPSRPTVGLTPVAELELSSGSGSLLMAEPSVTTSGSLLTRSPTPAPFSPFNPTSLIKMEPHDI
Outline: as §1

[13] = biological target: ETV1 (Homo sapiens, UniProt P50549 1-477)
ETV1, sequence (P50549 whole entry): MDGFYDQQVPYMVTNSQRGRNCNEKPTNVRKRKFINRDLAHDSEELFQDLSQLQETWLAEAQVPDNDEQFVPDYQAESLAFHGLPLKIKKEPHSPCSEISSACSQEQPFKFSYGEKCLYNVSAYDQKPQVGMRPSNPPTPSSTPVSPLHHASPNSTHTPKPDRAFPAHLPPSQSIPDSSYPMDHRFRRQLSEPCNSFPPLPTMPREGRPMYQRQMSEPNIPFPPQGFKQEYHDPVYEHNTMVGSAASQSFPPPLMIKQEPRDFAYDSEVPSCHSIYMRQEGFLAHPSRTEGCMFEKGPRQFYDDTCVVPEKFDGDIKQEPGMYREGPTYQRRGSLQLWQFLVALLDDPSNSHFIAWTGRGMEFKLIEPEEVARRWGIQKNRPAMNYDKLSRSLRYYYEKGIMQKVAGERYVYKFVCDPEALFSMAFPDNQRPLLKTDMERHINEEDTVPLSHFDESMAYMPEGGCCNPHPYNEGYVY
Outline: as §1

[14] = biological target: T8, ERF (Homo sapiens, UniProt P50548 1-548)
T8 sequence: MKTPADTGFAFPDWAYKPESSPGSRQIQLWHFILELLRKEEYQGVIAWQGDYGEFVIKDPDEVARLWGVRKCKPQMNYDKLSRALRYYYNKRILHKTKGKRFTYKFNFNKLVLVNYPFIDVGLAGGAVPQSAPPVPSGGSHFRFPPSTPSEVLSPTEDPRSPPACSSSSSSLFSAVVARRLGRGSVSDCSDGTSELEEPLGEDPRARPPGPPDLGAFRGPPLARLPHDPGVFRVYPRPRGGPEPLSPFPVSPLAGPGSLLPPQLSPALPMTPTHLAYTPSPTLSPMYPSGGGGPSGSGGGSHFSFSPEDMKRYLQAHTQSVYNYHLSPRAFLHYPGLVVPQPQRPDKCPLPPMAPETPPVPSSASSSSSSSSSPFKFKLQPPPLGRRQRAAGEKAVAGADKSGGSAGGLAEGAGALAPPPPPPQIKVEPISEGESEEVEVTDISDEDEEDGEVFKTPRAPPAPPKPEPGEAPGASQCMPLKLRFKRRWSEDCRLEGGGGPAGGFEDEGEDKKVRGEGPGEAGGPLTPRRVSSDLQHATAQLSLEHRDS
Outline: as §1

[15] = biological target: T9, ETV3L (Homo sapiens, UniProt Q6ZN32 1-361)
T9 sequence: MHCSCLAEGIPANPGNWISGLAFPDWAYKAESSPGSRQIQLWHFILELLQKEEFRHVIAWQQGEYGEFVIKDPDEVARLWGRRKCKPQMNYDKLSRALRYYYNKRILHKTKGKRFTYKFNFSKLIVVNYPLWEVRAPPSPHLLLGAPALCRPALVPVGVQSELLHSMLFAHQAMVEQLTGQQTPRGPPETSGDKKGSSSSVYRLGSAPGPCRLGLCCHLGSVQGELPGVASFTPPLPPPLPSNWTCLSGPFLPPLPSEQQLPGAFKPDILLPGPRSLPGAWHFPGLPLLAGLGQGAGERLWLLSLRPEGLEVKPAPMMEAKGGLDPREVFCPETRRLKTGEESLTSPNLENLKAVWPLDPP
Outline: as §1

[16] = biological target: T10, ETS2 (Homo sapiens, UniProt P15036 1-469)
T10 sequence: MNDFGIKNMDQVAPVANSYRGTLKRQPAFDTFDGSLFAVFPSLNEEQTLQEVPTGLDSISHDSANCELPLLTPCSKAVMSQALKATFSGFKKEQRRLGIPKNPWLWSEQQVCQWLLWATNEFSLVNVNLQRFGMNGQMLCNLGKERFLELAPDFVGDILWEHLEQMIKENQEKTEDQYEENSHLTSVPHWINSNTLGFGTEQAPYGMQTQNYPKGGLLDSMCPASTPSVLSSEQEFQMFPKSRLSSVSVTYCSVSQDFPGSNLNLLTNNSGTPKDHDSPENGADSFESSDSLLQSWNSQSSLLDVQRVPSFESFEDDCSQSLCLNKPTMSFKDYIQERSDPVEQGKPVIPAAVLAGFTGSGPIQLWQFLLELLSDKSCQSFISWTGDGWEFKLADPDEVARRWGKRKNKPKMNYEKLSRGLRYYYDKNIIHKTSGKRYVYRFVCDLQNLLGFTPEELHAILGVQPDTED
Outline: as §1

[17] = biological target: T11, SPDEF (Homo sapiens, UniProt O95238 1-335)
T11 sequence: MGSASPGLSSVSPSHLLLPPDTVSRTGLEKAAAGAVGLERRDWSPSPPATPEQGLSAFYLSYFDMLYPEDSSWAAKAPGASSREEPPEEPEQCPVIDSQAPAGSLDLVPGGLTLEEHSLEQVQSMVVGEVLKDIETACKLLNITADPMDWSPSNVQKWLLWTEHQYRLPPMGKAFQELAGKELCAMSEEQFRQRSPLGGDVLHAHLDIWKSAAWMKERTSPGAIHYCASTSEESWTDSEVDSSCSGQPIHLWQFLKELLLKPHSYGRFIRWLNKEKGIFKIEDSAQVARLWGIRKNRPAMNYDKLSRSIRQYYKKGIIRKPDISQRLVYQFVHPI
Outline: as §1

[18] = biological target: T12, ETV3 (Homo sapiens, UniProt P41162-2 1-143)
T12 sequence: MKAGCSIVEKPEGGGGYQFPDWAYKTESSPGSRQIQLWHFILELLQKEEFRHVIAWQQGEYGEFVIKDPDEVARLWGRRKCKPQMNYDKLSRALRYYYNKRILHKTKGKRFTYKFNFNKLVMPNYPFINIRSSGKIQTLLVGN
Outline: as §1

[19] = biological target: ETV6 (Homo sapiens, UniProt P41212 1-452)
ETV6, sequence (P41212 whole entry): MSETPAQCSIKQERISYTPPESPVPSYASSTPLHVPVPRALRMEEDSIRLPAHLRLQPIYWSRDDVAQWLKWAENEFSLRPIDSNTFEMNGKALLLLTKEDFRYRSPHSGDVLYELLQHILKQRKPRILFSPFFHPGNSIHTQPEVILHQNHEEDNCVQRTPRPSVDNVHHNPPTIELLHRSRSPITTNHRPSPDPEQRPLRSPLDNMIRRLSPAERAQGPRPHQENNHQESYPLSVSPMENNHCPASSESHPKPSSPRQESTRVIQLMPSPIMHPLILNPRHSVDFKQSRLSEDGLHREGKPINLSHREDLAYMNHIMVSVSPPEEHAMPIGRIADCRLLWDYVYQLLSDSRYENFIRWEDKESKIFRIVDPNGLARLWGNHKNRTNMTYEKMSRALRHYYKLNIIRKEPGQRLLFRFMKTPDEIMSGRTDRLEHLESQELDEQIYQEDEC
Outline: as §1

With GTACCC the binding signal [1] was 1.08 fold enrichment (6-mer frequency, TF over GST control), the binding signal [2] was 1.05 fold enrichment (6-mer frequency, TF over GST control) and the binding signal [3] was 1.07 fold enrichment (6-mer frequency, TF over GST control). For the same sequence, the binding signal [4] was 1.05 fold enrichment (6-mer frequency, TF over GST control), the binding signal [5] was 1.12 fold enrichment (6-mer frequency, TF over GST control) and the binding signal [6] was 1.16 fold enrichment (6-mer frequency, TF over GST control). The binding signal [7] was 1.16 fold enrichment (6-mer frequency, TF over GST control), the binding signal [8] was 1.07 fold enrichment (6-mer frequency, TF over GST control) and the binding signal [9] was 1.12 fold enrichment (6-mer frequency, TF over GST control). The binding signal [10] was 1.05 fold enrichment (6-mer frequency, TF over GST control), the binding signal [11] was 1.17 fold enrichment (6-mer frequency, TF over GST control) and the binding signal [12] was 1.06 fold enrichment (6-mer frequency, TF over GST control). For the same sequence, the binding signal [13] was 1.11 fold enrichment (6-mer frequency, TF over GST control), the binding signal [14] was 1.13 fold enrichment (6-mer frequency, TF over GST control) and the binding signal [15] was 1.16 fold enrichment (6-mer frequency, TF over GST control). The binding signal [16] was 1.12 fold enrichment (6-mer frequency, TF over GST control), the binding signal [17] was 1.14 fold enrichment (6-mer frequency, TF over GST control) and the binding signal [18] was 1.06 fold enrichment (6-mer frequency, TF over GST control). The binding signal [19] was 1.13 fold enrichment (6-mer frequency, TF over GST control).
